This note sets out measurements from the supplement of paper PMC7695840.

SMILES strings stand for the structures. Counter-ions that a name gives are not always drawn.

Experiment [1] deals with Staphylococcus aureus MW2 delta-mecA (mecA-). The experiment can be described thus: normalized GFP fluorescence (growth of mecA- strain) (fraction of control range); higher = more growth of mecA- strain. The following applies: compound concentration: 150 uM; cefoxitin: subinhibitory; fluorescent label: GFP. The method, boiled down:
(§1)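 Single-replicate 1536-well plates carried 150 μM compound (1.5% DMSO), onto which 5 µL/well of a 1:1 mix of pre-induced S. aureus MW2 cells was dispensed: gene-carrying cells tagged with DsRed and deletion cells tagged with GFP, in LB with a subinhibitory antibiotic dose set daily. Incubation ran 20 h at 37 °C, 90% humidity, unshaken, followed by DsRed (540/590) and GFP (485/520) reads. Per-plate scaling of each channel used single-strain control medians, and plates with high untreated ratios and rows with DsRed/GFP >10 were excluded.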

Experiment [2] relates to Staphylococcus aureus MW2 (mecA+). In words: normalized DsRed fluorescence (growth of mecA+ strain) (fraction of control range); higher = more growth of mecA+ strain. The following applies: compound concentration: 150 uM; cefoxitin: subinhibitory; fluorescent label: DsRed. The method, boiled down: as §1

`O=C(O[C@H]1C[C@H]2CC[C@@H](C1)[N+]21CCCC1)C(O)(c1ccccc1)c1ccccc1` [Trospium chloride (Sanctura)]: the “normalized GFP fluorescence” value in experiment [1] stood at 0.723. Further, the “normalized DsRed fluorescence” value in experiment [2] is 0.453.

Regarding `CN1CCN(C(=O)O[C@H]2c3nccnc3C(=O)N2c2ccc(Cl)cn2)CC1`, in experiment [1], the “normalized GFP fluorescence” value was determined as 0.334. In experiment [2], the “normalized DsRed fluorescence” value is 0.793.

With `Cn1c(CCCC(=O)O)nc2cc(N(CCCl)CCCl)ccc21` [Bendamustine HCL], in experiment [1], the “normalized GFP fluorescence” value amounted to 0.659. Further, in experiment [2], the “normalized DsRed fluorescence” value came to 0.83.

For the molecule `CC(NC(C)(C)C)C(=O)c1cccc(Cl)c1` (configuration not stated) [Amfebutamone (Bupropion)], the “normalized GFP fluorescence” value in experiment [1] amounted to 0.395. Further, the “normalized DsRed fluorescence” value in experiment [2] is 0.602.

As for `c1ccc2c(c1)Nc1ccccc1S2`, in experiment [1], the “normalized GFP fluorescence” value was 0.132. The “normalized DsRed fluorescence” value in experiment [2] came to 0.671.

In the case of `C=CCN1CC[C@]23c4c5ccc(O)c4O[C@H]2C(=O)CC[C@@]3(O)[C@H]1C5`, in experiment [1], the “normalized GFP fluorescence” value was 0.642. Besides, the “normalized DsRed fluorescence” value in experiment [2] came to 0.643.

As for `CCC1(c2ccc(N)cc2)CCC(=O)NC1=O` (configuration not stated), the “normalized GFP fluorescence” value in experiment [1] amounted to 0.425. In addition, the “normalized DsRed fluorescence” value in experiment [2] worked out at 0.946.

As for `CCCN1C[C@H](CSC)C[C@@H]2c3cccc4[nH]cc(c34)C[C@H]21` [Pergolide mesylate], the “normalized GFP fluorescence” value in experiment [1] was found to be 0.105. Besides, in experiment [2], the “normalized DsRed fluorescence” value amounted to 1.03.

Turning to `NC(=O)C[S@@+]([O-])C(c1ccccc1)c1ccccc1`, in experiment [1], the “normalized GFP fluorescence” value was determined as 0.234. The “normalized DsRed fluorescence” value in experiment [2] stood at 1.11.

On to `CN1C[C@H](C(=O)N[C@]2(C)O[C@@]3(O)[C@@H]4CCCN4C(=O)[C@H](Cc4ccccc4)N3C2=O)C=C2c3cccc4[nH]cc(c34)C[C@H]21`, for which, in experiment [1], the “normalized GFP fluorescence” value was found to be 0.435. In experiment [2], the “normalized DsRed fluorescence” value was 1.11.

Turning to `CO[C@]12C[C@@H](COC(=O)c3cncc(Br)c3)CN(C)[C@@H]1Cc1cn(C)c3cccc2c13`, in experiment [1], the “normalized GFP fluorescence” value was found to be 0.411. In experiment [2], the “normalized DsRed fluorescence” value is 0.751.

As to `CN1[C@@H]2C[C@@H](OC(=O)[C@H](CO)c3ccccc3)C[C@H]1[C@@H]1O[C@@H]12`, the “normalized GFP fluorescence” value in experiment [1] is 0.83. The “normalized DsRed fluorescence” value in experiment [2] stood at 0.7.

Take `CN1C(=O)CCS(=O)(=O)C1c1ccc(Cl)cc1` (configuration not stated): the “normalized GFP fluorescence” value in experiment [1] was determined as 0.212. The “normalized DsRed fluorescence” value in experiment [2] was found to be 0.676.

As for `COc1ccc(C(CN(C)C)C2(O)CCCCC2)cc1` (configuration not stated), the “normalized GFP fluorescence” value in experiment [1] stood at 0.6. In experiment [2], the “normalized DsRed fluorescence” value was 0.623.

Take `CCC(=O)O[C@H]1CC[C@H]2[C@@H]3CCC4=CC(=O)CC[C@]4(C)[C@H]3CC[C@]12C`: the “normalized GFP fluorescence” value in experiment [1] was found to be 0.154. The “normalized DsRed fluorescence” value in experiment [2] is 0.364.

As for `CC[C@@H](CO)NC(=O)[C@@H]1C=C2c3cccc4c3c(cn4C)C[C@H]2N(C)C1`, the “normalized GFP fluorescence” value in experiment [1] came out at 0.269. Also, in experiment [2], the “normalized DsRed fluorescence” value is 0.713.

For `Cc1c(N)nc(C(CC(N)=O)NCC(N)C(N)=O)nc1C(=O)NC(C(=O)NC(C)C(O)C(C)C(=O)NC(C(=O)NCCc1nc(-c2nc(C(=O)NCCC[S+](C)C)cs2)cs1)C(C)O)C(O[C@@H]1O[C@@H](CO)[C@@H](O)[C@H](O)[C@@H]1O[C@H]1O[C@H](CO)[C@@H](O)[C@H](OC(N)=O)[C@@H]1O)c1cnc[nH]1` (some centres not stated), the “normalized GFP fluorescence” value in experiment [1] was found to be 0.114. Besides, the “normalized DsRed fluorescence” value in experiment [2] worked out at 0.862.

Regarding `N[C@@H]1C[C@H]1c1ccccc1.N[C@H]1C[C@@H]1c1ccccc1`, in experiment [1], the “normalized GFP fluorescence” value came to 0.546. The “normalized DsRed fluorescence” value in experiment [2] is 0.701.

Regarding `C#C[C@]1(O)CC[C@H]2[C@@H]3CCC4=CC(=O)CC[C@]4(C)[C@H]3CC[C@@]21C`, the “normalized GFP fluorescence” value in experiment [1] was determined as 0.473. For the same molecule, in experiment [2], the “normalized DsRed fluorescence” value amounted to 0.916.

`CCC1(c2cccc(O)c2)CCCCN(C)C1` (configuration not stated) [Meptazinol HCl]: in experiment [1], the “normalized GFP fluorescence” value worked out at 0.168. The “normalized DsRed fluorescence” value in experiment [2] came to 0.815.

Take `CNC(C)[C@H](O)c1ccccc1` (some centres not stated): in experiment [1], the “normalized GFP fluorescence” value came out at 0.353. Besides, in experiment [2], the “normalized DsRed fluorescence” value was determined as 0.809.

Turning to `COP(=O)(OC)C(O)C(Cl)(Cl)Cl` (configuration not stated), in experiment [1], the “normalized GFP fluorescence” value is 0.2. The “normalized DsRed fluorescence” value in experiment [2] worked out at 0.658.

Take `C[C@]12CC[C@H]3[C@@H](CC[C@@]45O[C@@H]4C(O)=C(C#N)C[C@]35C)[C@@H]1CC[C@@H]2O`: the “normalized GFP fluorescence” value in experiment [1] turned out to be 0.134. In addition, the “normalized DsRed fluorescence” value in experiment [2] turned out to be 1.06.

With `Cl[C@H]1[C@H](Cl)[C@@H](Cl)[C@@H](Cl)[C@H](Cl)[C@H]1Cl`, the “normalized GFP fluorescence” value in experiment [1] was 0.612. For the same molecule, the “normalized DsRed fluorescence” value in experiment [2] came to 0.538.

`CC(NC(C)(C)C)C(=O)c1cccc(Cl)c1` (configuration not stated): the “normalized GFP fluorescence” value in experiment [1] was determined as 0.332. Further, the “normalized DsRed fluorescence” value in experiment [2] amounted to 0.882.

For the molecule `CC(C)N(CCNC(=O)CN1CCCC1=O)C(C)C` [Pramiracetam], in experiment [1], the “normalized GFP fluorescence” value turned out to be 0.568. Moreover, in experiment [2], the “normalized DsRed fluorescence” value was 0.402.

`O=P1(NCCCl)OCCCN1CCCl` (configuration not stated): in experiment [1], the “normalized GFP fluorescence” value was determined as 0.399. Moreover, the “normalized DsRed fluorescence” value in experiment [2] was determined as 0.711.

As to `C[C@@H]1CC[C@H]2[C@@H](C)C(=O)O[C@@H]3O[C@@]4(C)CC[C@@H]1[C@]32OO4` [Artemisinin], in experiment [1], the “normalized GFP fluorescence” value came out at 0.505. For the same molecule, the “normalized DsRed fluorescence” value in experiment [2] came to 0.66.

As for `CC[C@H]1CN2CCc3cc(OC)c(OC)cc3[C@@H]2C[C@@H]1C[C@H]1NCCc2cc(OC)c(OC)cc21`, in experiment [1], the “normalized GFP fluorescence” value is 0.439. Further, the “normalized DsRed fluorescence” value in experiment [2] was 0.948.

In the case of `O=C1CN=C(c2ccccc2Cl)c2cc([N+](=O)[O-])ccc2N1`, in experiment [1], the “normalized GFP fluorescence” value was found to be 0.145. In addition, the “normalized DsRed fluorescence” value in experiment [2] came out at 1.02.

On to `C=C1C[C@@H]2[C@H](CC[C@]3(C)C(=O)CC[C@@H]23)[C@@]2(C)C=CC(=O)C=C12` [Exemestane], for which the “normalized GFP fluorescence” value in experiment [1] turned out to be 0.367. In experiment [2], the “normalized DsRed fluorescence” value is 0.545.

For `C[N+]1([O-])[C@@H]2CC[C@H]1C[C@@H](OC(=O)C(CO)c1ccccc1)C2` (some centres not stated), the “normalized GFP fluorescence” value in experiment [1] came out at 0.483. For the same molecule, the “normalized DsRed fluorescence” value in experiment [2] was found to be 1.24.

For the molecule `NCC1(CC(=O)O)CCCCC1`, in experiment [1], the “normalized GFP fluorescence” value came out at 0.647. The “normalized DsRed fluorescence” value in experiment [2] amounted to 0.674.

Take `CN(C)C(=O)Oc1cccc([N+](C)(C)C)c1`: the “normalized GFP fluorescence” value in experiment [1] came out at 0.41. Moreover, the “normalized DsRed fluorescence” value in experiment [2] was found to be 1.1.

For the molecule `CC(C)C[C@H](CN)CC(=O)O`, in experiment [1], the “normalized GFP fluorescence” value was 0.412. In addition, the “normalized DsRed fluorescence” value in experiment [2] turned out to be 0.571.

On to `CNc1ccc(C(=O)CC(O)CCC(C)C2OC(=O)CC(O)CC(=O)CC(O)CC(O)CC(O)CC(O)CC3(O)CC(O)C(C(=O)OC)C(CC(O[C@@H]4O[C@H](C)[C@@H](O)[C@H](N)[C@@H]4O)/C=C/C=C/C=C/C=C/C=C/C=C/C=C/C2C)O3)cc1.COC(=O)C1C(O)CC2(O)CC(O)CC(O)CC(O)CC(O)CC(=O)CC(O)CC(=O)OC(C(C)CCC(O)CC(=O)c3ccc(N)cc3)C(C)/C=C/C=C/C=C/C=C/C=C/C=C/C=C/C(O[C@@H]3O[C@H](C)[C@@H](O)[C@H](N)[C@@H]3O)CC1O2` (some centres not stated), for which the “normalized GFP fluorescence” value in experiment [1] was 0.675. Besides, the “normalized DsRed fluorescence” value in experiment [2] is 0.626.
